Efflux pump inh – antifungal efflux pump inhibition, Nile Red retention; S. cerevisiae Candida pump triplex; inhibition, % at 10 µM; 330,000 tested, 0.44% active;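 active = plate passing quality check with inhibition over a set limit, or well fluorescence over plate mean plus 4 SD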;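 also: Nile Red retained in pooled yeast measured as flow cytometry median fluorescence; 0% = buffer negative control and 100% = Enniatin B positive control; higher means more Nile Red kept so more efflux inhibition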
JMJD2C inh – inhibitors of human GASC-1 (JMJD2C) demethylase. Q9H3R0. GST-JMJD2C(1-420) H3K9me3 demethylation, DELFIA europium. inhibition, % at 2.35 µM. 330,000 tested, 0.069% active. AID 2099;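 active = more than half of a compound's replicate wells show inhibition beyond 50%, single wells judged on their own value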;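 also: signal counts dimethyl H3K9 product captured on neutravidin plate; 0% = median of DMSO wells and 100% = 0.3 times that DMSO median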
NLRP3 yeast inh – inhibitors of NALP3 inflammasome in yeast. 330,000 tested, 0.39% active. inhibition, % at 10 µM. AID 2825. Yeast reconstituted NLRP3/ASC/caspase-1, beta-gal luminescence, 24 h;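 active = inhibition of 50% or more; inactive = inhibition below 50%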;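 also: plate controls were induced DMSO wells for no effect and uninduced yeast grown without galactose for full effect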
HDAC3 inhib – blocks human histone deacetylase 3. 320,000 tested, 0.15% active. inhibition, % at 8.3 µM. recombinant HDAC3, fluorogenic peptide/trypsin coupled, fluorescence. O15379; in the data active = inhibition above about 26%, passing the limit was not always enough
Target sequence (O15379 whole entry, looked up): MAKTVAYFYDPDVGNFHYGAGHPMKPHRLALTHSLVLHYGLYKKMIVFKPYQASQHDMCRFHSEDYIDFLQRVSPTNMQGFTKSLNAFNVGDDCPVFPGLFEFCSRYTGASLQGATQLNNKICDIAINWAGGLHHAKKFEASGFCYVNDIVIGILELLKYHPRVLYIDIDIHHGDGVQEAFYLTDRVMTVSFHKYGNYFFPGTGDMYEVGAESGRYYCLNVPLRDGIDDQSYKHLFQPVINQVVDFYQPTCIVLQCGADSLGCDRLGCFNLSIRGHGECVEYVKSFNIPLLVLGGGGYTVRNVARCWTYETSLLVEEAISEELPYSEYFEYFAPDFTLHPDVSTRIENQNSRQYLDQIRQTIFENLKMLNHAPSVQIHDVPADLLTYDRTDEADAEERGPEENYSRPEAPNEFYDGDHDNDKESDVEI
PolyA inh – blocks polyadenylation in yeast reporter cells | 300,000 tested, 0.02% active | activity score, % at 12 µM | AID 1875 | S. cerevisiae SKY197-pL101 polyadenylation reporter, beta-gal luminescence; efflux-impaired pdr1/pdr3 knockout yeast; score 100 = 6 SD above DMSO;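 active = lowest replicate activity score at least 50, where 100 means six control SD above control mean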;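 also: yeast exposed to compound for 9 h at 30 °C; higher score means more reporter readthrough which indicates perturbed polyadenylation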
NALP1 yeast inh – NALP1 inhibition; S. cerevisiae NALP1/ASC/caspase-1 growth, X-gal OD620, 72 h; inhibition, % at 10 µM; 280,000 tested, 0.61% active; AID 2071; in the data active = inhibition mostly above about 24%, no sharp cut-off; inactive = mostly below about 32%
The depositor's hits bear a star; ? = inconclusive; . = not tested or not shown; ! = not active in a repeat. Most compounds without a hit are left out; they make up all but 1.5% or so of the library.

SMILES	Efflux pump inh	JMJD2C inh	NLRP3 yeast inh	HDAC3 inhib	PolyA inh	NALP1 yeast inh
C#CCOCCOCCOCCNc1nc(N2CCN(C(=O)CCCCCCCCCCNC(=O)[C@H](CCCCN)n3cc(C[C@@H](C)CC)nn3)CC2)nc(N2CCN(C(=O)CCCCCCCCCCNC(=O)[C@H](CCCCN)n3cc(C[C@@H](C)CC)nn3)CC2)n1	0	-14	.	53*	1	.
Cc1cc(NS(=O)(=O)c2ccc(NC(=O)c3ccco3)cc2)nc(C)n1	0	18	14	0	10	4
C/C(=N\NC(=O)c1cc(Br)ccc1O)c1ccccn1	0	4	23	11	-2	-4
CSCCC(NS(=O)(=O)c1ccc(Cl)cc1)C(=O)OCC(=O)NC1CC1 (centres undefined)	0	4	16	9	-3	-12
CN1CCN(c2nc3ccccn3c(=O)c2/C=C(\C#N)S(=O)(=O)c2ccc(Cl)cc2)CC1	0	90*	20	5	9	-6
O=C(COC(=O)c1cc(S(=O)(=O)N2CCOCC2)ccc1Cl)NCc1ccccc1	0	4	15	2	.	.
Cc1ccc(OCCCCNC2CCCC(C)C2C)c(C)c1 (centres undefined)	0	12	37	4	-34	30*
C[C@@H]1CN([C@@H](C)CO)C(=O)c2cccc(NC(=O)c3nc4ccccc4s3)c2O[C@@H]1CN(C)CC1CC1	0	-50	13	7	.	.
COc1ccccc1Oc1ccc2c(c1)C(=O)N(c1ccc(O)cc1)C2=O	0	0	4	0	.	28*
COc1ccc(-n2ncc3c2CC(C)(C)CC3NC(=O)c2ccnn2C)cc1 (centres undefined)	0	2	-2	3	6	-1
O=C(Nc1ccc(Cl)cc1Cl)N1CCN(c2ncccn2)CC1	0	3	24	-1	-1	42*
O=C(c1cc2cc(Cl)ccc2o1)N1CCCC1	0	2	49	-1	6	35*
Cc1c(C(=O)NC2CCN(Cc3ccccc3)C2)oc2c(Cl)cccc12 (centres undefined)	0	-26	27	4	2	39*
CCCCNC(=O)CNC(=S)N(Cc1cc(OC)c(OC)c(OC)c1)C1CCCC1	0	4	-4	11	4	27
COCCCNCCOc1ccc(C(C)(C)c2ccccc2)cc1	0	-7	23	6	-30	46*
CCOc1ccc(C2=CC(=O)C[C@H](c3ccc(OC)cc3)C2)cc1	0	.	25	-7	.	.
CC(C)[C@H](NC(=O)[C@H](CCCN=C(N)N)NC(=O)NC(Cc1ccccc1)C(=O)O)C(=O)NC(C=O)CCCN=C(N)N (some centres undefined)	0	30	24	84*	-14	21
CC(=O)N1CC(=O)N=C1SCC(=O)Nc1nc(-c2ccccc2)c(-c2ccccc2)s1	0	-6	27	29*	-1	17
CCCn1c(O)c(/C=C2\C=NN=C2c2ccccc2)sc1=S	0	10	12	-10	-17	24
Cc1nc2cc(NC(=O)NCCCO)ccc2o1	0	-4	4	-4	10	29*
Cc1cc(C)c(NC(=S)N(CCCN2CCN(C)CC2)Cc2cccs2)c(C)c1	0	9	20	8	0	10
O=C1S/C(=C\c2ccc(O)c([N+](=O)[O-])c2)C(=O)N1c1ccccc1Cl	0	5	24	9	83*	28*
CCc1ccccc1NC(=O)CN(c1ccc(OC)cc1OC)S(=O)(=O)c1ccccc1	0	4	16	11	3	13
N/C(=N\OC(=O)CC1CCCCC1)c1ccc(Cl)cc1	0	-35	26	3	0	32*
CCOc1cc(CNCC(C)C)cc(Cl)c1OCc1ccccc1	0	15	31	1	-19	36*
SMILES	Efflux pump inh	JMJD2C inh	NLRP3 yeast inh	HDAC3 inhib	PolyA inh	NALP1 yeast inh
Cc1ccc(N2CCN(CC(=O)Nc3c(C(=O)C4CC4)oc4ccccc34)CC2)cc1	.	.	.	.	.	47*
CCCOc1ccc(/C(O)=C2/C(=O)C(=O)N(CCOC)C2c2cccnc2)cc1 (centres undefined)	0	3	11	-2	-9	31*
CCOC(=O)c1c(C)[nH]c(C)c1C(=O)CSc1nc2ccccc2c(=O)n1-c1ccc(C)cc1	0	16	6	31*	11	8
O=c1cc(-c2ccc(O)c(O)c2)oc2c(C3O[C@H](CO)[C@@H](O)[C@H](O)[C@H]3O)c(O)cc(O)c12 (some centres undefined)	0	64*	22	4	-5	11
Clc1ccc(CN=C2Nc3ccccc3CS2)cc1	0	-2	22	-9	-2	11
CCOc1ccc(-c2cccc(NC(=O)c3cccs3)c2)nn1	0	13	22	-2	4	.
NC(=O)CN1C(=O)NC2(CCCc3ccccc32)C1=O (centres undefined)	0	-1	15	0	17	45*
Cc1cc(C)cc(C(=O)NCCC(=O)NCc2cc(=O)n(C)c(=O)n2C)c1	0	?	9	2	16	10
CC1CCCCC1NC(=O)C1CCN(S(=O)(=O)c2ccc3c(c2)CCC(=O)N3)CC1 (centres undefined)	0	8	10	3	0	32*
OC1CCN(c2cc(-c3ccccc3)nc3cc(-c4ccc(F)cc4)nn23)CC1	0	6	21	-38	-28	1
COc1ccc(C(O)(CCN2CCOCC2)c2ccccc2)cc1 (centres undefined)	0	-15	11	-2	-10	23
COc1ccc(Cl)cc1NS(=O)(=O)c1c(C)[nH]c(=O)[nH]c1=O	0	-2	12	2	-2	9
Cc1sc(NC(=O)CSC2=NCCS2)nc1-c1ccccc1	0	21	2	1	1	15
Cc1ccc(C(=O)CSc2nc(O)cc(=O)[nH]2)cc1C	0	21	16	30*	-5	-5
COc1ccc(-c2nc(CS(=O)(=O)CC(=O)Nc3ccc(Cl)cc3)c(C)o2)cc1	0	-7	10	1	1	17
Cc1ccc(N/N=C(\C#N)C(=O)c2ccsc2)cc1	0	-2	43	9	-12	-2
COc1cc(C(=O)N[C@H](C(=O)NC(C)C23CC4CC(CC(C4)C2)C3)C(C)C)cc(OC)c1OC (some centres undefined)	0	-2	-5	0	-8	41*
N#Cc1ccc(N=c2ssnc2Cl)cc1	0	58*!	17	38*	-33	-16
CC(C)CC(COCc1ccc(C(F)(F)F)cc1)N1CCN(C(=O)c2ccc(C(F)(F)F)cc2)CCC1=O (centres undefined)	0	21	-9	39*	3	21
O=C(N/N=C/c1ccc(OC(F)F)cc1OC(F)F)NC1CCCCC1	0	1	20	29*	-23	11
COCCn1c(SCC(=O)Nc2ccc(S(=O)(=O)N(C)C)cc2)nc2ccccc21	0	4	-3	-1	12	38*

Bioassay records: PubChem BioAssay, several laboratories
